The structures appear in SMILES notation. Activity calls are given as the source filed them. Rule for the calls: active = hit-call score of the fitted dose curve at least 0.9, where 1 is the maximum; inactive = score below 0.9.

By AC50 is commonly meant the concentration at which the activity in the assay is half-maximal.

One test can be described thus: ATG_EGR_CIS: Attagene CIS-FACTORIAL HepG2 Assay for human Early Growth Response 1 (EGR1) (AID 2282938). As to conditions: HepG2 Attagene CIS-FACTORIAL EGR reporter mRNA; actives raise or lower the signal. Summed up:
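HepG2 cells transiently transfected with cis-element-driven multiplexed reporter units, dosed for 24 h. EGR1-element reporter mRNA quantified by RT-PCR, 6-FAM labelling, HpaI digestion and capillary electrophoresis; bidirectional fit versus DMSO.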
With `CCOS(=O)(=O)OCC`, the molecule was called inactive.

On to `ClC(Cl)(Cl)c1ccccc1`, for which the molecule was called inactive.

Consider `CC(C)(C)N(NC(=O)c1ccc(Cl)cc1)C(=O)c1ccccc1`, for which the molecule was classed as inactive.

Consider `CCN(CC)c1ccccc1`, for which the molecule was called inactive.

With `CCCCN(CCCC)SN(C)C(=O)Oc1cccc2c1OC(C)(C)C2`, the call was inactive.

As for `CCOP(=S)(OCC)SCSCC`, the molecule was classed as inactive.

For the molecule `CCCCCCCc1ccc(O)cc1`, the result was inactive.

Regarding `O=C(O)C=CC(F)(C(F)(F)F)C(F)(F)F`, the outcome was inactive.

On to `CC(Cc1ccc(OCC(=O)O)cc1)NCC(O)c1csc(C(F)(F)F)n1` (stereo not drawn), for which the molecule was called inactive.

As for `CCC(C)(C)c1ccc(O)cc1`, the call was inactive.

Turning to `O=S(=O)(F)C(F)(F)C(F)(F)C(F)(F)C(F)(F)C(F)(F)C(F)(F)C(F)(F)C(F)(F)F`, the outcome was inactive.

Turning to `N#Cc1c(-c2ccc(Cl)cc2)[nH]c(C(F)(F)F)c1Br`, the molecule was called inactive.

Take `O=P(Oc1ccccc1)(Oc1ccccc1)Oc1ccccc1`: the AC50 was 33.4 µM (active).

Turning to `O=[N+]([O-])c1ccc(Cl)c(Cl)c1`, the molecule was called inactive.

Take `C/C(=N\NC(=O)Nc1cc(F)cc(F)c1)c1ncccc1C(=O)O`: the call was inactive.

As for `Nc1ccc(Cl)cc1`, the molecule was classed as inactive.

On to `CC(O)C#N` (stereo not drawn), for which the molecule was classed as inactive.

Consider `C=C(C)C(=O)OCC1CO1` (stereo not drawn), for which the molecule was called inactive.

With `CCCCN(CC)C(=O)SCCC`, the outcome was inactive.

As to `CCCCN(CCCC)N=O`, the call was inactive.

As for `ClC(Cl)c1ccccc1`, the molecule was called inactive.

For the molecule `c1ccc2c(c1)sc1ccccc12`, the call was inactive.

With `Cc1ccc([N+](=O)[O-])cc1C`, the result was inactive.

As for `CCC1(c2ccccc2)C(=O)N=C(O)NC1=O` (stereo not drawn), the molecule was classed as inactive.

Consider `OCC(F)(F)OC(F)(F)C(F)(F)OC(F)(F)CO`, for which the result was inactive.

Regarding `CCOP(=S)(Oc1ccc([N+](=O)[O-])cc1)c1ccccc1` (stereo not drawn), the outcome was inactive.

For `CCOP(=S)(OCC)SCn1nnc2ccccc2c1=O`, the AC50 was 9.67 µM (active).

In the case of `CC(C)(C)OOC(C)(C)C`, the call was inactive.

`Nc1ccc(Sc2ccc(N)cc2)cc1`: the molecule was called inactive.

`CN(C)C(=O)Cl`: the molecule was called inactive.

`CCCCc1ccc(O)cc1`: the call was inactive.

`c1ccc(OP(Oc2ccccc2)Oc2ccccc2)cc1`: the outcome was inactive.

In the case of `CC(Cl)(Cl)C(=O)O`, the call was inactive.

For `OCC(F)(F)OC(F)(F)C(F)(F)OC(F)(F)C(F)(F)OC(F)(F)CO`, the result was inactive.

In the case of `O=C(O)C1C(C(=O)O)C2(Cl)C(Cl)=C(Cl)C1(Cl)C2(Cl)Cl` (stereo not drawn), the molecule was called inactive.

Take `O=P1(N(CCCl)CCCl)NCCCO1` (stereo not drawn): the result was inactive.

Regarding `O=C(O)C(F)(OC(F)(F)C(F)(F)C(F)(F)F)C(F)(F)F` (stereo not drawn), the outcome was inactive.

Regarding `CCCCc1ccccc1`, the result was inactive.

For the molecule `N#Cc1cc([N+](=O)[O-])ccc1N`, the molecule was classed as inactive.

Another test in a line: ATG_M_19_CIS: Attagene CIS-FACTORIAL HepG2 Assay for M19 Transcription Factor (Internal Marker) (AID 2282939). As to conditions: HepG2 Attagene CIS-FACTORIAL M19 internal marker reporter; actives raise or lower the signal. A digest of the protocol: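 Signals come from fluorescence of labelled reporter-specific PCR fragments resolved by capillary electrophoresis, following 24 h treatment of HepG2 cells transfected with cis-promoter reporter units; activity was fitted in both directions relative to DMSO.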
Turning to `CCOS(=O)(=O)OCC`, the outcome was inactive.

In the case of `ClC(Cl)(Cl)c1ccccc1`, the call was inactive.

For the molecule `CC(C)(C)N(NC(=O)c1ccc(Cl)cc1)C(=O)c1ccccc1`, the molecule was classed as inactive.

For the molecule `CCN(CC)c1ccccc1`, the molecule was classed as inactive.

In the case of `CCCCN(CCCC)SN(C)C(=O)Oc1cccc2c1OC(C)(C)C2`, the molecule was classed as inactive.

For `CCOP(=S)(OCC)SCSCC`, the outcome was inactive.

With `CCCCCCCc1ccc(O)cc1`, the molecule was classed as inactive.

Turning to `O=C(O)C=CC(F)(C(F)(F)F)C(F)(F)F`, the result was inactive.

Take `CC(Cc1ccc(OCC(=O)O)cc1)NCC(O)c1csc(C(F)(F)F)n1` (stereo not drawn): the call was inactive.

On to `CCC(C)(C)c1ccc(O)cc1`, for which the call was inactive.

As for `O=S(=O)(F)C(F)(F)C(F)(F)C(F)(F)C(F)(F)C(F)(F)C(F)(F)C(F)(F)C(F)(F)F`, the outcome was inactive.

Consider `N#Cc1c(-c2ccc(Cl)cc2)[nH]c(C(F)(F)F)c1Br`, for which the outcome was inactive.

In the case of `O=P(Oc1ccccc1)(Oc1ccccc1)Oc1ccccc1`, the molecule was called inactive.

With `O=[N+]([O-])c1ccc(Cl)c(Cl)c1`, the molecule was called inactive.

Consider `C/C(=N\NC(=O)Nc1cc(F)cc(F)c1)c1ncccc1C(=O)O`, for which the outcome was inactive.

For `Nc1ccc(Cl)cc1`, the outcome was inactive.

Turning to `CC(O)C#N` (stereo not drawn), the outcome was inactive.

Regarding `C=C(C)C(=O)OCC1CO1` (stereo not drawn), the molecule was classed as inactive.

With `CCCCN(CC)C(=O)SCCC`, the call was inactive.

Turning to `CCCCN(CCCC)N=O`, the outcome was inactive.

Consider `ClC(Cl)c1ccccc1`, for which the result was inactive.

For the molecule `c1ccc2c(c1)sc1ccccc12`, the outcome was inactive.

Turning to `Cc1ccc([N+](=O)[O-])cc1C`, the molecule was called inactive.

Consider `CCC1(c2ccccc2)C(=O)N=C(O)NC1=O` (stereo not drawn), for which the outcome was inactive.

Regarding `OCC(F)(F)OC(F)(F)C(F)(F)OC(F)(F)CO`, the molecule was classed as inactive.

Regarding `CCOP(=S)(Oc1ccc([N+](=O)[O-])cc1)c1ccccc1` (stereo not drawn), the outcome was inactive.

For `CCOP(=S)(OCC)SCn1nnc2ccccc2c1=O`, the outcome was inactive.

Turning to `CC(C)(C)OOC(C)(C)C`, the call was inactive.

As for `Nc1ccc(Sc2ccc(N)cc2)cc1`, the call was inactive.

In the case of `CN(C)C(=O)Cl`, the outcome was inactive.

For the molecule `CCCCc1ccc(O)cc1`, the call was inactive.

Regarding `c1ccc(OP(Oc2ccccc2)Oc2ccccc2)cc1`, the molecule was called inactive.

Consider `CC(Cl)(Cl)C(=O)O`, for which the molecule was called inactive.

For `OCC(F)(F)OC(F)(F)C(F)(F)OC(F)(F)C(F)(F)OC(F)(F)CO`, the result was inactive.

Consider `O=C(O)C1C(C(=O)O)C2(Cl)C(Cl)=C(Cl)C1(Cl)C2(Cl)Cl` (stereo not drawn), for which the outcome was inactive.

For `O=P1(N(CCCl)CCCl)NCCCO1` (stereo not drawn), the outcome was inactive.

Turning to `O=C(O)C(F)(OC(F)(F)C(F)(F)C(F)(F)F)C(F)(F)F` (stereo not drawn), the result was inactive.

As for `CCCCc1ccccc1`, the outcome was inactive.

Consider `N#Cc1cc([N+](=O)[O-])ccc1N`, for which the outcome was inactive.

Source of the values: PubChem BioAssay (EPA / NIEHS).
